High-throughput results as filed in PubChem BioAssay.
USP17 inh – human USP17-like deubiquitinase inhibition; A8MUK1; AID 1645855; actives 6.5% (n = 47,000); purified USP17, Ub-rhodamine cleavage fluorescence, 3 h; inhibition, % at 50 µM
USP30 block – inhibitors of human USP30 deubiquitinase | Q70CQ3 | purified USP30, Ub-rhodamine cleavage fluorescence | inhibition, % at 25 µM | actives 5.3% (n = 47,000)
USP10 block – human USP10 deubiquitinase inhibition; purified USP10, Ub-rhodamine fluorescence, 60 min; actives 1.1% (n = 47,000); inhibition, % at 20 µM; Q14694
USP8 block – human USP8 deubiquitinase inhibition | AID 1645853 | purified USP8, Ub-rhodamine cleavage fluorescence, 30 min | inhibition, % at 20 µM | actives 4.2% (n = 47,000)
Target sequence (P40818 whole entry, looked up): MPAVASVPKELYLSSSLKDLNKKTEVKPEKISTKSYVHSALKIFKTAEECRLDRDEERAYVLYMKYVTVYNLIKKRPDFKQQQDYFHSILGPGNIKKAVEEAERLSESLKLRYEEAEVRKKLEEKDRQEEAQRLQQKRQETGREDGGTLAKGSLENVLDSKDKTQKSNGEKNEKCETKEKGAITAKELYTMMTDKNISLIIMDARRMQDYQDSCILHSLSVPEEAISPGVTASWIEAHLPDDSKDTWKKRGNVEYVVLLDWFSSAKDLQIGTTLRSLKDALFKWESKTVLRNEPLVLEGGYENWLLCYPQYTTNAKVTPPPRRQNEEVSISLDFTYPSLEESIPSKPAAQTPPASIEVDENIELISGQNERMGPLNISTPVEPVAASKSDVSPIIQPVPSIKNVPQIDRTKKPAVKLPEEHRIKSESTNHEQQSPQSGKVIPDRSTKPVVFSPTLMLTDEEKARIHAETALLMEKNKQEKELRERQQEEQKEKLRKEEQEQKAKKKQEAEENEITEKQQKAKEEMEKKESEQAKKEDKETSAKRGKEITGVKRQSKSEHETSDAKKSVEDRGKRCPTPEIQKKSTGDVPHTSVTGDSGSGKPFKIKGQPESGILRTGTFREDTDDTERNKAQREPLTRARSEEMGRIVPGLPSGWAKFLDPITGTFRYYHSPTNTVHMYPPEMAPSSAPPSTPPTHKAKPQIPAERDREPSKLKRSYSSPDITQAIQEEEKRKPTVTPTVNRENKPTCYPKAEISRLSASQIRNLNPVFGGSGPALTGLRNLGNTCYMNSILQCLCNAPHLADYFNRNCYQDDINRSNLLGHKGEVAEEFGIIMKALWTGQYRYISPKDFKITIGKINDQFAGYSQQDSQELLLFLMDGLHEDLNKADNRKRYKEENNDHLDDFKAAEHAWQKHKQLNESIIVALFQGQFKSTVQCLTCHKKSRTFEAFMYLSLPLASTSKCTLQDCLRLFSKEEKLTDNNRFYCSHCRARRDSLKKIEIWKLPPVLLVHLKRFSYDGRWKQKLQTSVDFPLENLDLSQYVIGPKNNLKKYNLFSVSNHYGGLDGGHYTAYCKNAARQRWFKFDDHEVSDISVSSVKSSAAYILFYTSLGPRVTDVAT
USP28 block – human USP28 deubiquitinase inhibition; Q96RU2; purified USP28, Ub-rhodamine cleavage fluorescence, 30 min; inhibition, % at 25 µM; actives 3% (n = 47,000)
An asterisk follows results filed as active. The list is not random: actives were taken first. Their share in the collection is about 14%. Rule as the data show it: active = inhibition above about 30%; inactive = the rest.

Results for CCCSc1nc2nc3c(cn2n1)C(=O)CC(c1ccco1)C3 (configuration not stated) ?
USP17 inh: 19; USP30 block: 1; USP10 block: -5; USP8 block: 28; USP28 block: 6

What do the screens show for `O=C(NC1CCCCC1)C(c1ccc(Cl)cc1)N(Cc1ccccc1)C(=O)c1cnccn1` (configuration not stated)?
USP17 inh: 4; USP30 block: -6; USP10 block: 0; USP8 block: 5; USP28 block: 0

How did Cc1cc(C)n2nc(CNC(=O)c3ccc(Br)o3)nc2n1 do in these assays?
USP17 inh: -6; USP30 block: -29; USP10 block: -2; USP8 block: 2; USP28 block: -15

Results for CS(=O)(=O)c1ccc(-c2nnc(NC(=O)c3ccco3)o2)cc1 ?
USP17 inh: 6; USP30 block: 10; USP10 block: 2; USP8 block: -2; USP28 block: 9

Results for N#Cc1cccc(S(=O)(=O)N2CCC(c3nc(C4CC4)no3)C2)c1 (configuration not stated) ?
USP17 inh: 3; USP30 block: 6; USP10 block: -1; USP8 block: 14; USP28 block: 10

What do the screens show for `CCn1c(=O)c(CCC(=O)NCc2ccc(OC)cc2)c(C)c2c(C)nn(-c3ccccc3C)c21`?
USP17 inh: 70*; USP30 block: 77*; USP10 block: 5; USP8 block: 2; USP28 block: 56*

How did NC1=CC(=O)C(Nc2ccccc2O)=CC1=O do in these assays?
USP17 inh: 42*; USP30 block: -35; USP10 block: 9; USP8 block: 36*; USP28 block: -5

Results for COc1ccc(Cc2nnc(Nc3ccc(F)cc3)[nH]c2=O)cc1OC ?
USP17 inh: 4; USP30 block: 35*; USP10 block: 1; USP8 block: 18; USP28 block: 10

What do the screens show for `Cc1cccc(NC(=O)Cn2c(=O)n(Cc3ccc(F)cc3)c(=O)c3sccc32)c1`?
USP17 inh: 69*; USP30 block: 35*; USP10 block: 18; USP8 block: 4; USP28 block: 15

What do the screens show for `COc1ccccc1S(=O)(=O)N1CC[C@@H]2CN(C)[C@@H]2C1`?
USP17 inh: 56*; USP30 block: 18; USP10 block: 1; USP8 block: -1; USP28 block: 7

What do the screens show for `O=C(Nc1cc(Cl)ccc1O)c1ccc(Cn2cnc3ccccc3c2=O)cc1`?
USP17 inh: 45*; USP30 block: -8; USP10 block: 9; USP8 block: -1; USP28 block: -2

Results for COc1ccc(-c2cn3c(-c4ccccc4)c(-c4ccccc4)nc3n2-c2ccccc2)cc1 ?
USP17 inh: 48*; USP30 block: 37*; USP10 block: 4; USP8 block: 80*; USP28 block: 18

What do the screens show for `COc1ccc(/C=C2\NC(=O)[C@H]3Cc4ccccc4CN3C2=O)cc1`?
USP17 inh: 1; USP30 block: -7; USP10 block: 10; USP8 block: 46*; USP28 block: -3

Results for Cc1ccccc1NC(=O)Nc1cnn(-c2ncncc2N2CCOCC2)c1 ?
USP17 inh: 3; USP30 block: 12; USP10 block: 0; USP8 block: -11; USP28 block: 9

Results for Cn1cc(CN2CC[C@@H]3Oc4ccccc4S(=O)(=O)N(CC4CC4)[C@H]3CC2)cn1 ?
USP17 inh: -44; USP30 block: -46; USP10 block: -11; USP8 block: -14; USP28 block: -21

Results for CC1Cc2ccccc2N1S(=O)(=O)c1cccc(C(=O)NCc2ccc(Cl)cc2Cl)c1 (configuration not stated) ?
USP17 inh: 10; USP30 block: -112; USP10 block: -9; USP8 block: 3; USP28 block: -14

What do the screens show for `O=S(=O)(c1ccc(-c2ccc(Cl)cc2Cl)cc1)C1CCNCC1`?
USP17 inh: 7; USP30 block: 45*; USP10 block: -1; USP8 block: -3; USP28 block: 44*

Results for CC(CCc1ccccc1)NC(=O)c1nc(-c2ccc3cc[nH]c3c2)no1 (configuration not stated) ?
USP17 inh: -18; USP30 block: 2; USP10 block: 9; USP8 block: -4; USP28 block: 3

Results for Cc1nc2cc(N3CC(C(=O)Nc4ccc(F)cc4C)CC3=O)ccc2o1 (configuration not stated) ?
USP17 inh: 63*; USP30 block: 76*; USP10 block: 0; USP8 block: 22; USP28 block: 16

Results for O=C(CSc1nc(C(F)(F)F)cc(=O)[nH]1)NCc1ccccc1 ?
USP17 inh: 3; USP30 block: -3; USP10 block: 3; USP8 block: -3; USP28 block: -1

Results for CCOc1ccc(-n2ccnc(SCC(=O)Nc3ccccc3F)c2=O)cc1 ?
USP17 inh: 28; USP30 block: 32*; USP10 block: 16; USP8 block: 57*; USP28 block: 13

What do the screens show for `O=C(Nc1nc2c(s1)CN(C(=O)c1ccco1)CC2)C1CCCO1` (configuration not stated)?
USP17 inh: -35; USP30 block: -83; USP10 block: -6; USP8 block: -9; USP28 block: -19

How did CCc1noc(-c2c(S(=O)(=O)NCc3ccco3)c(C)n(C)c2C)n1 do in these assays?
USP17 inh: -20; USP30 block: -29; USP10 block: -5; USP8 block: 4; USP28 block: -8

Results for COc1ccc(-c2ccc(=O)n(Cc3ccc(C)cc3)n2)cc1OC ?
USP17 inh: 10; USP30 block: 17; USP10 block: 1; USP8 block: 17; USP28 block: 11

What do the screens show for `COc1cccc(NC(=O)c2nnn(-c3ccccc3)c2C2CC2)c1`?
USP17 inh: 0; USP30 block: 2; USP10 block: 6; USP8 block: -19; USP28 block: 9

How did COc1ccc(-c2ccnc(SCC(=O)Nc3ccccc3F)n2)cc1 do in these assays?
USP17 inh: 71*; USP30 block: 65*; USP10 block: 0; USP8 block: 24; USP28 block: 23

What do the screens show for `CCCn1nc(-c2ccccc2)c2nc3ccccc3nc21`?
USP17 inh: -157; USP30 block: inactive; USP10 block: -5; USP8 block: -276; USP28 block: -238

How did O=C(NCC1CCCCC1)c1cnn(-c2ccccc2F)c1C(F)(F)F do in these assays?
USP17 inh: -23; USP30 block: -67; USP10 block: -7; USP8 block: -38; USP28 block: -21

Results for CC(C)c1cccc(NC(=O)c2nc(N3CCSCC3)c3cnn(C)c3n2)c1 ?
USP17 inh: 6; USP30 block: 0; USP10 block: 15; USP8 block: 25; USP28 block: 27
